Results on 16 compounds are retold here after the supplement of paper PMC7695840.

The structures appear in SMILES notation.

The test has as its system Staphylococcus aureus MW2 (mecA+). The experiment in a line: normalized DsRed fluorescence (growth of mecA+ strain) (fraction of control range); higher = more growth of mecA+ strain. The following applies: compound concentration: 150 uM; cefoxitin: subinhibitory; fluorescent label: DsRed. Summed up:
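S. aureus MW2 cells, pre-induced, were used as a 1:1 mix of a DsRed strain carrying the gene and a GFP strain lacking it, in LB with a subinhibitory antibiotic dose set each day. At 5 µL/well they were placed onto 150 μM compound (1.5% DMSO) in 1536-well plates, one replicate, and kept unshaken for 20 h at 37 °C, 90% humidity. After DsRed (540/590) and GFP (485/520) reads scaled per plate to single-strain control medians, plates with high untreated ratios and rows with DsRed/GFP >10 were excluded.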
Take `CC(C)(O)c1ccccc1CC[C@@H](SCC1(CC(=O)O)CC1)c1cccc(/C=C/c2ccc3ccc(Cl)cc3n2)c1`: the “normalized DsRed fluorescence” value amounted to 0.632.

Consider `C[C@H](NCc1ccc(OCc2cccc(F)c2)cc1)C(N)=O`, for which the “normalized DsRed fluorescence” value was 0.675.

For `CNC[C@H](O)[C@@H](O)[C@H](O)[C@H](O)CO` [Meglumine], the “normalized DsRed fluorescence” value stood at 0.823.

As for `CN1C2=CC(=O)/C(=N\NC(N)=O)C=C2CC1S(=O)(=O)O` (stereo unspecified) [Carbazochrome sodium sulfonate], the “normalized DsRed fluorescence” value stood at 0.676.

Regarding `NNc1nncc2ccccc12`, the “normalized DsRed fluorescence” value turned out to be 0.694.

As for `CS(=O)(=O)OCCCCOS(C)(=O)=O`, the “normalized DsRed fluorescence” value was 0.573.

Consider `COCCOC(=O)C1=C(C)NC(C)=C(C(=O)OC(C)C)C1c1cccc([N+](=O)[O-])c1` (stereo unspecified), for which the “normalized DsRed fluorescence” value was found to be 0.85.

On to `CN(C)CCCN1c2ccccc2Sc2ccccc21`, for which the “normalized DsRed fluorescence” value was 1.06.

With `CC[C@@H]([C@H](C)O)n1ncn(-c2ccc(N3CCN(c4ccc(OC[C@@H]5CO[C@@](Cn6cncn6)(c6ccc(F)cc6F)C5)cc4)CC3)cc2)c1=O` [Posaconazole], the “normalized DsRed fluorescence” value worked out at 0.572.

Consider `O=C(Nc1cccc2c(=O)cc(-c3nnn[nH]3)oc12)c1ccc(OCCCCc2ccccc2)cc1` [Pranlukast], for which the “normalized DsRed fluorescence” value stood at 0.714.

For the compound `O=C(O)c1cc(-c2ccc(F)cc2F)ccc1O`, the “normalized DsRed fluorescence” value amounted to 0.298.

`O=C(c1ccc(OCCN2CCCCC2)cc1)c1c(-c2ccc(O)cc2)sc2cc(O)ccc12`: the “normalized DsRed fluorescence” value stood at 0.747.

As to `CN(C)CCc1c[nH]c2ccc(CS(=O)(=O)N3CCCC3)cc12`, the “normalized DsRed fluorescence” value came out at 1.

As for `NC(=O)OCC(COC(N)=O)c1ccccc1` [Felbamate], the “normalized DsRed fluorescence” value is 0.864.

As for `Nc1nc(N)c2nc(-c3ccccc3)c(N)nc2n1`, the “normalized DsRed fluorescence” value turned out to be 1.75.

Consider `N[C@@H](Cc1c[nH]c2ccccc12)C(=O)O`, for which the “normalized DsRed fluorescence” value worked out at 0.604.
